From PubChem
The list is not random: actives were taken first. Their share in the collection is about 3.5%.
FBW7 act: activators of human E3 ligase FBW7 | AlphaScreen FBW7–phospho-cyclin E peptide binding, activator screen | normalized activity (activation), % at 26.1 µM | actives 0.13% (n = 650,000); in the data active = normalized activity above about 1.9%;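 also: purified mutant Fbw7 with reduced substrate affinity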
Target sequence (Q969H0 whole entry, looked up): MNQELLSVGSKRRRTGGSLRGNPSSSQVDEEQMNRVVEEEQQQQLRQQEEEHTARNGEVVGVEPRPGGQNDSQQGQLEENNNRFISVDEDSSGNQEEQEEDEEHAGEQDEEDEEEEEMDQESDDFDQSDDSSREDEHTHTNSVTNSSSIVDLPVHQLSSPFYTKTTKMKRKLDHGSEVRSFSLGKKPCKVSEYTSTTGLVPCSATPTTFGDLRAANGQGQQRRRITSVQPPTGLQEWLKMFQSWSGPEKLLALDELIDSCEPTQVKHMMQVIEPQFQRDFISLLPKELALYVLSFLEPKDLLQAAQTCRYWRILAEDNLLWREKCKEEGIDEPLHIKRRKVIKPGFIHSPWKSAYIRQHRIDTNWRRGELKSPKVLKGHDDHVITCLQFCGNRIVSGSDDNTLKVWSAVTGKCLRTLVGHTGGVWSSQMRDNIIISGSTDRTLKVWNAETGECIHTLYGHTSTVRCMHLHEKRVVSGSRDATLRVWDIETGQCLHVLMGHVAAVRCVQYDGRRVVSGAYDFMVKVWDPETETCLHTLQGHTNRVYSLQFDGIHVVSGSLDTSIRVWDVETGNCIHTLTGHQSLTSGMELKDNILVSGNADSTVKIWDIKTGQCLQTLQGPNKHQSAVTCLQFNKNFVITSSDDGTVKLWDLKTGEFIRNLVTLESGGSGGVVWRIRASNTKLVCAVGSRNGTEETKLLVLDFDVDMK
TEAD-YAP block: TEAD-YAP interaction inhibition. HEK-TIYL cells, TEAD-Gal4/YAP UAS-luciferase luminescence. inhibition, % at 9.12 µM. actives 1.4% (n = 640,000). AID 1259422; in the data active = inhibition above about 32%
MITF inh: blocks human microphthalmia-associated transcription factor; AlphaScreen MITF homodimerization, bead proximity signal; actives 0.91% (n = 650,000); inhibition, % at 2.6 µM; O75030; in the data active = inhibition above about 50%
GPR151 ag: human GPR151 activation | PathHunter beta-arrestin GPR151 cells, luminescence | actives 1% (n = 650,000) | activation, % at 11.2 µM | Q8TDV0; in the data active = activation above about 4.9%
GPR151 conf act: human GPR151 activation, confirmation screen; GPR151 PathHunter beta-arrestin cells, luminescence, 90 min; % of EA-reagent control over plate median; shares compounds with GPR151 ag; activation, % at 11.2 µM; 6,700 tested, under 10 active;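 active = mean percent activation across replicates above the confirmation screen cutoff of 4.91%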
GPR119 ag: activates human GPR119 in a GPR151 counter-screen | shares compounds with GPR151 ag | GPR119 PathHunter beta-arrestin cells, luminescence, 90 min; 0 = compound-well median, 100 = enzyme-acceptor control | activation, % at 11.2 µM | actives 0.3% (n = 6,700);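 active = mean percent activation in the counterscreen above 29.09%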;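 also: counterscreen on off-target GPR119 to flag nonselective hits from the GPR151 activator screen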
Each line names hits and unclear results; the compound was inactive in the other large screens (follow-up assays come after a bar, where shown); ! = repeats disagree.

Cc1ccoc1C(=O)N1CCC(CO)(Cc2ccccc2C(F)(F)F)CC1	none
O=C(CSc1nnnn1C1CCCCC1)N1CCCCC1	GPR151 ag 5.0 | GPR151 conf act inactive | GPR119 ag inactive
COCCC(=O)Nc1ccc2c(c1)CN(C(=O)c1ccc(CSC)o1)CC2	GPR151 ag 9.4 | GPR151 conf act inactive | GPR119 ag inactive
COc1ccc(N2CCN(S(=O)(=O)Cc3ccccc3)CC2)cc1	GPR151 ag 6.8 | GPR151 conf act inactive | GPR119 ag inactive
COc1ccc(/C=C2\SC(=S)N(C(CCSC)C(=O)O)C2=O)c(OC)c1 (stereo not drawn)	none
CCOc1ccc(C)cc1S(=O)(=O)Nc1ccc(F)cc1	none
O=C1CC(c2cc3c(cc2[N+](=O)[O-])OCO3)c2ccc3ccccc3c2N1 (stereo not drawn)	GPR151 ag 12 | GPR151 conf act inactive | GPR119 ag inactive
CN1CCOc2cc(S(=O)(=O)Nc3ccccc3F)ccc21	GPR151 ag 16 | GPR151 conf act inactive | GPR119 ag inactive
COc1ccc(OC)c(CNc2ncc(-c3ccc(Br)cc3)n2C)c1	none
CCC(C)NC(=O)c1c(C)[nH]c(C(C)=O)c1C (stereo not drawn)	none
CC[n+]1c(/C=C2\Sc3ccc(C)cc3N2CCO)ccc2ccccc21	TEAD-YAP block 80, GPR151 ag 5.4 | GPR151 conf act inactive | GPR119 ag inactive
N#Cc1c(-c2ccccc2)cc(-c2ccccc2)nc1SCc1ccc(Cl)cc1	GPR151 ag 5.5 | GPR151 conf act inactive | GPR119 ag inactive
COCCOC(=O)C1=C(C)NC2=C(C(=O)CC(c3cccs3)C2)C1c1cccs1 (stereo not drawn)	none
CC1(C)Cc2c(sc3nc(-c4cc5ccccc5o4)n(N)c(=O)c23)CO1	GPR151 ag 6.4 | GPR151 conf act inactive | GPR119 ag inactive
O=C1CC(c2ccccc2)c2c(ccc3ccccc23)N1 (stereo not drawn)	none
O=C(/C=C/c1ccc([N+](=O)[O-])cc1)Nc1ccccc1Cl	GPR151 ag 7.4 | GPR151 conf act inactive | GPR119 ag inactive
CCN(CC)c1ccc(NC(=O)C2CC3CCCN3C23C(=O)N(C)c2ccccc23)c(C)c1 (stereo not drawn)	none
COc1ccc(C(CNC(=O)c2ccc(Br)cc2)N(C)C)cc1 (stereo not drawn)	none
Cc1ccc(N(CC(=O)Nc2ccccc2C(C)C)S(C)(=O)=O)cc1	GPR151 ag 6.5 | GPR151 conf act inactive | GPR119 ag inactive
Cc1ccc(-c2noc(C3CCCN(S(=O)(=O)c4ccc5ccccc5c4)C3)n2)o1 (stereo not drawn)	none
Cc1ccc(-c2cc(C(F)(F)F)n3nc(C(=O)NN4CCOCC4)cc3n2)cc1C	GPR151 ag 5.3 | GPR151 conf act inactive | GPR119 ag inactive
O=C(NC1CCCCCCC1)c1cc(F)c(F)cc1Cl	none
CCCCOc1ccc(C(=O)Nc2cc3cc([N+](=O)[O-])ccc3oc2=O)cc1	none
Cc1ccc(-n2nc3c(c2NC(=O)c2cccc([N+](=O)[O-])c2)CS(=O)(=O)C3)cc1	none
CCCOc1ccc2oc(=O)c3c(c2c1)CCCN3C(=O)CN1CCCC1	GPR151 ag 5.4 | GPR151 conf act inactive | GPR119 ag inactive
CC(C)N(C(=O)Cn1c(SCC(=O)N2CCCC2)nc2ccccc21)C(C)C	GPR151 ag 7.9 | GPR151 conf act inactive | GPR119 ag inactive
O=C(COc1ccc(/C=C2/NC(=O)N(c3ccccc3)C2=O)cc1Cl)Nc1ccccc1	GPR151 ag 9.0 | GPR151 conf act inactive | GPR119 ag inactive
CCC(C)(C)NC(=O)C(c1ccccn1)N(C(=O)c1csnn1)c1ccccc1F (stereo not drawn)	none
CC(C)(C)C(=O)NC1(C(F)(F)F)NC(=O)N(c2ccccc2F)C1=O (stereo not drawn)	GPR151 ag 6.6 | GPR151 conf act inactive | GPR119 ag inactive
Cc1cc(NC(=O)c2cc3ccccc3oc2=O)n(-c2nc3ccccc3[nH]2)n1	GPR151 ag 8.1 | GPR151 conf act inactive | GPR119 ag inactive
Cc1cc(C2C(C#N)=C(N)N(c3cccc(Cl)c3C)C3=C2C(=O)CC(C)(C)C3)c(C)s1 (stereo not drawn)	none
CC(O)CNc1nc2ccccc2n1CC(=O)N1CCc2ccccc21 (stereo not drawn)	GPR151 ag 10.0 | GPR151 conf act inactive | GPR119 ag inactive
O=C(Nc1ccccc1C(=O)c1ccccc1)c1ccc(Nc2nc(-c3ccccc3)c3cc(Cl)ccc3n2)cc1	GPR151 ag 8.5 | GPR151 conf act inactive | GPR119 ag inactive
CCCNc1cc(C)nc(-c2ccccc2)n1	none
O=C(Cc1ccc(Cl)cc1)Nc1nnc(Cc2ccccc2)s1	none
COc1ccc(CCNc2nc(Nc3nc4ccccc4n3C)nc3c2ncn3-c2ccsc2)cc1	none
NC(=O)c1ccc(-n2nnnc2SCc2ccccc2Br)cc1	none
COc1ccc(CCNc2ncnc3nc(-c4cccc(N)c4)[nH]c23)cc1	GPR151 ag 5.2 | GPR151 conf act inactive | GPR119 ag inactive
COc1cccc(CNC(=O)c2ccc(CNc3c(N4CCOCC4)c(=O)c3=O)cc2)c1	GPR151 ag 8.6 | GPR151 conf act inactive | GPR119 ag inactive
COc1ccc(CCNc2ncnc3nc(NCCN4CCOCC4)[nH]c23)cc1	GPR151 ag 5.6 | GPR151 conf act inactive | GPR119 ag inactive
CCN(CC)c1ccc(C2Nc3ccccc3-c3nnc(SC)nc3O2)cc1 (stereo not drawn)	none
CCOc1cc(/C=N/NC(=O)c2cc(-c3ccc(C)o3)[nH]n2)ccc1O	GPR151 ag 7.0 | GPR151 conf act inactive | GPR119 ag inactive
COc1ccc(CN2CCN(c3ccccn3)CC2)c(OC)c1OC	none
COc1ccc(-c2nc3n(n2)C(c2ccc(OC)cc2OC)C(C(N)=O)=C(C)N3)cc1 (stereo not drawn)	GPR151 ag 7.4 | GPR151 conf act inactive | GPR119 ag inactive
CCOC(=O)C1CCCCN1Cc1cc(C)c(OC)cc1C (stereo not drawn)	GPR151 ag 4.9 | GPR151 conf act inactive | GPR119 ag inactive
CCOc1ccc(Cl)cc1/C=N/N1C(=O)C2C3C=CC(C3)C2C1=O (stereo not drawn)	none
Cc1cccc(C(=O)N2CC(C)CC(C)C2)c1 (stereo not drawn)	GPR151 ag 5.6 | GPR151 conf act inactive | GPR119 ag inactive
Cc1cc2nc(N3CCCN(Cc4ccc(CO)o4)CC3)nc(C)c2cc1C	none
Cc1sc2nc(C(C)C)n3c(SCC(=O)NNC(=O)C(C)C)nnc3c2c1C	GPR151 ag 7.4 | GPR151 conf act inactive | GPR119 ag inactive
Cc1ccc(-c2c(N3CC(=O)N(CCc4ccccc4)C(=O)C3)c(=O)c2=O)cc1	GPR151 ag 6.5 | GPR151 conf act inactive | GPR119 ag inactive
CS(=O)(=O)CCC(NS(=O)(=O)c1ccccc1)C(=O)O (stereo not drawn)	none
COCCNc1nc(-c2ccccc2)nc2ccccc12	none
Cc1c(Cl)cccc1NC(=O)CCC(=O)NNC(=O)CCc1ccccc1	none
CC(C)=CC[C@@H](O)C1=CC(=O)c2c(O)ccc(O)c2C1=O	MITF inh 75!, GPR151 ag 10.0! | GPR151 conf act inactive | GPR119 ag inactive
CCn1c(N)c(C(=O)CCl)c(=O)[nH]c1=O	none
